Screening data from PubChem BioAssay.
Sm TGR block: S. mansoni TGR enzyme inhibition | 360,000 tested, 3% active | Potency, µM (top dose mostly 114 µM), hits mostly inhibitors | Q962Y6 | purified TGR, DTNB reduction, TNB absorbance 405 nm; active = well fitted inhibition curve with a large enough effect; inconclusive = small, poorly fitted or top-dose-only effect; inactive = no such curve, though single readings can be large or run the other way; note: nearly all actives have a fitted effect of over 60% in size
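Kinetic colorimetric format: TGR-catalysed, NADPH-driven DTNB reduction monitored via TNB absorbance. Enzyme dispensed at 20 nM; compound exposure 15 min at room temperature before reaction start.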
SARS PLP yeast: SARS-CoV PLP inhibition in yeast; S. cerevisiae expressing SARS-CoV PLpro, growth rescue; Potency, µM (doses to about 32.9 µM), most hits filed as activators; 330,000 tested, 0.19% active; AID 485353; calls by dose curve; note: nearly all actives have a fitted effect of over 55% in size
Each line names hits and unclear results; the compound was inactive in the other large screens. Hits are enriched below; roughly 3% of the tested compounds scored in any of these assays.

COc1ccc(OC)c(NC(=O)Cn2c(=O)n(-c3cccc(C)c3)c(=O)c3c2c2cc(C)ccc2n3C)c1	none (no result: SARS PLP yeast)
CCOC(=O)c1c(NC(=O)CSc2ncn[nH]2)sc(C(C)=O)c1C	Sm TGR block inconclusive
Cc1cc(/C=C2\C(=O)NC(=O)N(c3ccc(F)cc3)C2=O)c(C)n1-c1cccc(C(=O)O)c1	Sm TGR block inconclusive
COc1ccc(OC)c(NC(=O)Cc2coc3ccc(C(C)C)cc23)c1	none (no result: SARS PLP yeast)
O=c1c(=O)n(-c2cccc(Cl)c2)ccn1Cc1cccc(F)c1	none (no result: SARS PLP yeast)
O=C(c1ccc2c(c1)CCN2S(=O)(=O)c1ccc(Cl)cc1)N1CCN(c2ccccc2F)CC1	none (no result: SARS PLP yeast)
O=C(/C=C/c1ccccc1Cl)c1ccc(O)cc1	Sm TGR block 45µM
O=C(NCc1ccco1)C(Cc1ccccc1)N1C(=O)C2C3C=CC(C3)C2C1=O (centres undefined)	Sm TGR block 22.4µM
Cc1ccc(/C=C/C(=O)Nc2cccc3ncccc23)o1	Sm TGR block 8.9µM
CCOC(=O)C1=C(C)NC2=C(C(=O)c3ccccc32)C1c1ccc([N+](=O)[O-])o1 (centres undefined)	none
COC(=O)c1ccccc1NC(=O)c1ccc(COc2ccccc2)o1	none (no result: SARS PLP yeast)
Cc1cccc(Cn2c(=O)n(-c3cc(C)cc(C)c3)c(=O)c3oc4ccccc4c32)c1	none (no result: SARS PLP yeast)
CCOC(=O)C1=C(C)NC(=O)NC1c1ccc([N+](=O)[O-])o1 (centres undefined)	Sm TGR block 40µM
O=S(=O)(c1ccc(F)cc1)c1nc(-c2ccco2)oc1Nc1ccccc1	none
Cc1cc(Nc2cccc(C(F)(F)F)c2)nc2ccc(NC(=O)Cc3ccc(Cl)cc3)cc12	none (no result: SARS PLP yeast)
C/C=C/c1ccc2c(c1)OCO2	none
CCOC(=O)C1CCN(/C=C2/C(=O)NC(=O)N(c3cccc(C)c3C)C2=O)CC1	Sm TGR block 8.9µM
CCCCc1ccc(NC(=O)Cn2cnc3c(oc4ccccc43)c2=O)cc1	none (no result: SARS PLP yeast)
COc1ccc(CN(C(=O)/C=C/c2ccco2)C2CCS(=O)(=O)C2)cc1 (centres undefined)	Sm TGR block 2µM
CC1(c2ccccc2)CC(C)(C)N(C(=O)c2ccccc2Cl)c2ccccc21 (centres undefined)	none (no result: SARS PLP yeast)
COc1cc(/C=N/NC(=O)c2sc(N)c(C#N)c2C)cc(Br)c1O	none
CCOC(=O)c1c(C)[nH]c(C)c1S(=O)(=O)N1CCC(C(=O)NCc2cccc(C)c2)CC1	none (no result: SARS PLP yeast)
O=C(CN1C(=O)COc2ccc(S(=O)(=O)N3CCOCC3)cc21)N1CCN(c2ccccc2F)CC1	none (no result: SARS PLP yeast)
CN(CC(=O)Nc1ccc(Cl)c(C(F)(F)F)c1)C(=O)/C=C/c1ccco1	none
CCOC(=O)c1cnc(-c2ccccc2)nc1N1CCOCC1	none
Cc1nc2scc(-c3ccco3)c2c(=O)n1/N=C/N(C)C	Sm TGR block 25µM
Cc1cc(C)cc(Cn2ncc(Cl)c(Cl)c2=O)c1	Sm TGR block 2.82µM
CC(=O)c1ccc(-c2nnc(CCC(=O)N(C)Cc3cccc4cnccc34)o2)s1	Sm TGR block 40µM
N#CC1(C#N)C(c2ccccc2)OC23CCCCCC2C1(C#N)C(=N)O3 (centres undefined)	Sm TGR block 25µM
Cc1ccc(C)c(Cn2c(=O)n(CC3CCC(C(=O)N4CCOCC4)CC3)c(=O)c3sccc32)c1 (centres undefined)	none (no result: SARS PLP yeast)
CN(Cc1ccccc1)C(=O)c1ncn(Cc2ccccc2)c1C(=O)N(C)Cc1ccccc1	none
COc1ccc(CC2c3cc(OC)c(OC)cc3CCN2C)cc1OC (centres undefined)	none
COC(=O)C1=C(c2ccc(-c3ccccc3)c(F)c2)C[C@@H]2CC[C@H]1N2C(=O)NC(C)C	none
O=c1[nH]c2ccccc2c(O)c1SCCO	none
CCOC(=O)Cn1c(=O)n(CC2CCCO2)c2nc(-c3c(F)cccc3Cl)nc(C(N)=O)c21 (centres undefined)	none (no result: SARS PLP yeast)
Cn1c(N)c(C(=O)COC(=O)c2cc(-c3ccco3)nc3ccccc23)c(=O)n(Cc2ccccc2)c1=O	Sm TGR block 8.9µM
CC(C)(C)C1c2[nH]c3ccccc3c2CCN1CCCn1cccn1 (centres undefined)	Sm TGR block 40µM
Clc1ccc(-c2ccc(CN3CCCCC3)o2)cc1	Sm TGR block inconclusive
O=C(/C=C/c1cccnc1)c1cc(F)ccc1O	none
Cc1ccc(/C=N/n2c(-c3ccccn3)n[nH]c2=S)o1	Sm TGR block 45µM
O=C(NCCc1ccc2c(c1)OCCO2)c1ccccc1F	none
O=C1CN(C(=O)CC2C(=O)NCCN2Cc2ccccc2C(F)(F)F)CCN1 (centres undefined)	none
C=CCC(CC=C)(CNC(=O)C(=O)Nc1ccc(Br)cc1)c1ccc(OC)c(OC)c1	none (no result: SARS PLP yeast)
CCOc1ccccc1C(=O)Nc1cc2c(cc1N1CCCCC1)n(C)c(=O)n2C	none (no result: SARS PLP yeast)
Cc1nn(CC(=O)Nc2ccc3c(c2)nc2n3CCOC2)c(=O)c2ccccc12	none
O=C1c2cccnc2C(Nc2cccc(F)c2)N1Cc1ccco1 (centres undefined)	Sm TGR block 35µM
CCN1C(=O)[C@H]2[C@@H](c3ccc(OC)cc3)N3C(=O)CN(CC4CC4)C(=O)[C@@]3(C)[C@H]2C1=O	none
COc1cccc(N2CCN(C(=O)C3CCN(S(=O)(=O)c4cccc5nonc45)CC3)CC2)c1	none (no result: SARS PLP yeast)
COc1cccc(Nc2c3c(nc4nncn24)CCC3)c1	none (no result: SARS PLP yeast)
CCc1cccc(CC)c1NC(=O)COC(=O)c1ccc(F)c(S(=O)(=O)N(CC)CC)c1	none
O=C(NC(=S)N1CCCC1)c1ccccc1F	none
Cc1ccccc1NC(=O)Cn1c(=O)n(CCCCCC(=O)NCc2ccc3c(c2)OCO3)c(=O)c2sccc21	none (no result: SARS PLP yeast)
COC(=O)c1cc(CSc2nnc(NC3CCCCC3)s2)oc1C	Sm TGR block 45µM
Cc1ccc(C(C)C)c(OCCCn2ccnc2C)c1	Sm TGR block 89µM
COc1cc(-c2c(C#N)c(N)nc3c2CCCC3)ccc1O	Sm TGR block 20µM
COc1cc(C(=O)NCC(=O)OCc2ccccc2Cl)cc(OC)c1OC	none
Cc1cnc(C)c(N2CCN(Cc3nc(-c4cccc(F)c4F)oc3C)CC2)n1	Sm TGR block 35.5µM
Oc1ccc2ccccc2c1CN1CCOCC1	Sm TGR block 0.45µM
CCn1c(-c2cc(-c3cc(C)ccc3C)nc3ccccc23)n[nH]c1=S	none
Cc1ccccc1NC(=O)/C(=C/c1cccs1)NC(=O)c1ccco1	none
O=C(NCc1ccc(F)cc1)c1cc2n(n1)CCCN(Cc1ccc(F)cc1)C2=O	none (no result: SARS PLP yeast)
CC(C)c1nn2c(=O)cc(COC(=O)c3cccc(NC(=O)COc4ccc(F)cc4)c3)nc2s1	none (no result: SARS PLP yeast)
COC(=O)CN1C(=O)[C@H]2[C@@H](c3ccc(C)o3)N3C(=O)CN(Cc4ccc(-c5ccccc5)cc4)C(=O)[C@@]3(C)[C@H]2C1=O	Sm TGR block 10µM
Cc1cccc(CNC(=O)Cc2csc3ccccc23)c1	none (no result: SARS PLP yeast)
CCn1c(Oc2ccc(F)cc2F)nc2c1c(=O)n(C)c(=O)n2C	none (no result: SARS PLP yeast)
CCc1ccc(-n2nnc(-c3nc(-c4cccs4)no3)c2N)cc1	none (no result: SARS PLP yeast)
COc1ccccc1OCc1nnc(SCC(=O)NCc2ccco2)n1Cc1ccco1	Sm TGR block 15.8µM
C/C=C/C(=O)Nc1cccc(C2=NOC3(C2)C[C@@H](C(N)=O)N(C(=O)c2cc([N+](=O)[O-])cc([N+](=O)[O-])c2)C3)c1 (some centres undefined)	none
